Counter-ions that a name gives are not always drawn.

Drawing on the supplement of paper PMC8371130, this text covers relative cell viability for 34 compounds.

The subject of this test is HL-1. The test is described as follows: relative cell viability (CellTiter-Glo) vs DMSO control (% of DMSO control); higher = more viable cells. Particulars: oxygen condition: normoxia 72 h; 40 nM. The method, boiled down: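 Plating of HL-1 mouse atrial cardiomyocytes at 1000 cells per well in 384-well plates was done together with compounds at 40, 200, 1000 or 5000 nM in 0.01% DMSO. A day later the cells faced 48 h of 1% O2 and then 24 h of reoxygenation, or matching normoxia. Viability was measured via CellTiter-Glo luminescence and set relative to vehicle-treated control cells.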
For the compound `CN(C)CCOC(C)(c1ccccc1)c1ccccn1` (centres undefined) [Doxylamine Succinate], the relative cell viability is 107. With `CC(C[N+](C)(C)C)OC(N)=O` (centres undefined) [Bethanechol chloride] the figure was 104; with `CC(C)NC[C@H](O)COc1ccc(CCOCC2CC2)cc1` [Levobetaxolol HCl], 105; with `CNC[C@H](O)c1cccc(O)c1` [Phenylephrine HCl], 110. `CC1(C)O[C@@H]2[C@@H](CO[C@@]3(COS(N)(=O)=O)OC(C)(C)O[C@@H]23)O1` [Topiramate] gave a relative cell viability of 104.

Take `O=C1c2cccc3c2[C@H](CCC3)CN1[C@@H]1CN2CCC1CC2` [Palonosetron HCl]: the relative cell viability worked out at 101. In the case of `NS(=O)(=O)c1cc2c(cc1Cl)N=CNS2(=O)=O` [Chlorothiazide] it was 109; in that of `Nc1ncn([C@@H]2O[C@H](CO)[C@@H](O)[C@H]2O)c(=O)n1` [Azacitidine], 98.6; in that of `O=C(O)Cc1cc(I)c(Oc2ccc(O)c(I)c2)c(I)c1` [Tiratricol], 103.

As for `Cc1onc(-c2ccccc2)c1C(=O)N[C@@H]1C(=O)N2[C@@H]1SC(C)(C)[C@@H]2C(=O)O` [Oxacillin sodium monohydrate], the relative cell viability came out at 103. With `N[C@@H](Cc1cc(I)c(Oc2cc(I)c(O)c(I)c2)c(I)c1)C(=O)O` [L-Thyroxine] the figure was 108.

`COc1ccc(Cl)cc1C(=O)NCCc1ccc(S(=O)(=O)NC(=O)NC2CCCCC2)cc1` [Glyburide] had a relative cell viability of 103.

`COC(=O)C1=C(C)NC(C)=C(C(=O)OC(C)C)C1c1cccc2nonc12` (centres undefined) [Isradipine] had a relative cell viability of 108. `CN(C)CCN(Cc1ccccc1)c1ccccn1` [Tripelennamine HCl] yielded a relative cell viability of 93. For the compound `CN1CCCCC1CCN1c2ccccc2Sc2ccc([S+](C)[O-])cc21` (centres undefined) [Mesoridazine Besylate], the relative cell viability stood at 97. `N[C@@H](Cc1ccc(O)c(O)c1)C(=O)O` [Levodopa]: the relative cell viability came out at 104.

As for `CNCC[C@H](Oc1cccc2ccccc12)c1cccs1` [Duloxetine HCl], the relative cell viability was determined as 89.9. With `CCCNC(C)C(=O)Nc1c(C)csc1C(=O)OC` (centres undefined) [Articaine HCl] the figure was 103; with `CCOc1nc2cccc(C(=O)O)c2n1Cc1ccc(-c2ccccc2-c2nnn[nH]2)cc1` [Candesartan], 107. On to `COc1ccc(-c2nc3cc(C4=NNC(=O)CC4C)ccc3[nH]2)cc1` (centres undefined) [Pimobendan], for which the relative cell viability came to 109. Compound `CCCN[C@H]1CCc2nc(N)sc2C1` [Pramipexole dihydrochloride monohydrate] displayed a relative cell viability of 99. The compound `CCN(CC)C(=S)SSC(=S)N(CC)CC` [Disulfiram] showed a relative cell viability of 19.2. In the case of `CN[C@H](CC(C)C)C(=O)N[C@H]1C(=O)N[C@@H](CC(N)=O)C(=O)N[C@H]2C(=O)N[C@H]3C(=O)N[C@H](C(=O)N[C@H](C(=O)O)c4cc(O)cc(O)c4-c4cc3ccc4O)[C@H](O)c3ccc(c(Cl)c3)Oc3cc2cc(c3O[C@@H]2O[C@H](CO)[C@@H](O)[C@H](O)[C@H]2O[C@H]2C[C@](C)(N)[C@H](O)[C@H](C)O2)Oc2ccc(cc2Cl)[C@H]1O` [Vancomycin HCl] it was 106; in that of `COC(=O)[C@H](c1ccccc1Cl)N1CCc2sccc2C1` [Clopidogrel], 108; in that of `CN(CCOc1ccc(NS(C)(=O)=O)cc1)CCc1ccc(NS(C)(=O)=O)cc1` [Dofetilide], 101.

Turning to `COC(=O)N[C@H](C(=O)N[C@@H](Cc1ccccc1)[C@@H](O)CN(Cc1ccc(-c2ccccn2)cc1)NC(=O)[C@@H](NC(=O)OC)C(C)(C)C)C(C)(C)C` [Atazanavir sulfate], the relative cell viability worked out at 101. In the case of `CN(C)CCc1c[nH]c2ccc(Cn3cncn3)cc12` [Rizatriptan Benzoate] it was 109; in that of `CC=CC1=C(C(=O)O)N2C(=O)[C@@H](NC(=O)[C@H](N)c3ccc(O)cc3)[C@H]2SC1` [Cefprozil hydrate], 102. With `NC(=O)CC[C@H](N)C(=O)O` [L-Glutamine] the figure was 102; with `CCOC(=O)[C@H](CCc1ccccc1)N[C@@H](C)C(=O)N1[C@H](C(=O)O)C[C@@H]2CCC[C@@H]21` [Ramipril], 112. With `CN(C)CCCN1c2ccccc2Sc2ccc(C(F)(F)F)cc21` [Triflupromazine HCl] the figure was 102; with `OC(CCN1CCCCC1)(c1ccccc1)C1CC2C=CC1C2` (centres undefined) [Biperiden HCl], 106. Regarding `CC(=O)Oc1ccccc1C(=O)O` [Aspirin], the relative cell viability worked out at 95.4. For the compound `COc1ccccc1OCC(O)COC(N)=O` (centres undefined) [Methocarbamol], the relative cell viability came out at 101.
